Reference: the supplement of paper PMC4466140

B1: unnamed (peptide)
chain: QPQRTAPKPPISAPR
B2: unnamed (peptide)
chain: GKFIPSRPAPKPPSS
B3: unnamed (peptide)
chain: DTFLPPPPPPPSNFE

target: AgAbp1; assay: SPOT peptide array binding signal intensity (averaged, normalized) (arbitrary units (background-subtracted, floor 0; scale differs between SH3 domains)); higher = stronger binding of the SH3 domain to the peptide
Outline: (§1)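 To measure binding, SH3 domains from four yeast species were fused to GST, expressed in E. coli BL21(DE3) and purified on glutathione Sepharose. Each domain was incubated at 10 μg/ml overnight at 4°C on cellulose membranes with synthetic 15-mer peptides whose cysteines were replaced by serines. Anti-GST antibody, an HRP anti-mouse secondary and luminol were used for detection, and images were quantified with Genespotter. Reported binding signal is normalized, background-subtracted spot intensity averaged over replicates, in arbitrary units that differ between domains.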

Binder | SPOT peptide array binding signal intensity
B1 | 2
B2 | 978

target: AgBbc1; assay: as above
Outline: as §1

Binder | SPOT peptide array binding signal intensity
B1 | 170
B2 | 1050

target: AgBem1-D1; assay: as above
Outline: as §1

Binder | SPOT peptide array binding signal intensity
B1 | 128
B2 | 328

target: AgBzz1-D1; assay: as above
Outline: as §1

Binder | SPOT peptide array binding signal intensity
B1 | 51
B2 | 46

target: AgBzz1-D2; assay: as above
Outline: as §1

Binder | SPOT peptide array binding signal intensity
B1 | 28
B2 | 37

target: AgCyk3; assay: as above
Outline: as §1

Binder | SPOT peptide array binding signal intensity
B1 | 1
B2 | 2

target: AgFus1; assay: as above
Outline: as §1

Binder | SPOT peptide array binding signal intensity
B1 | 11
B2 | ≤ 0

target: AgHof1; assay: as above
Outline: as §1

Binder | SPOT peptide array binding signal intensity
B1 | 4.75
B2 | 51.8

target: AgHse1; assay: as above
Outline: as §1

Binder | SPOT peptide array binding signal intensity
B1 | 14
B2 | 8

target: AgLsb1; assay: as above
Outline: as §1

Binder | SPOT peptide array binding signal intensity
B1 | 0.5
B2 | 218

target: AgLsb4; assay: as above
Outline: as §1

Binder | SPOT peptide array binding signal intensity
B1 | ≤ 0
B2 | 19

target: AgMyo5; assay: as above
Outline: as §1

Binder | SPOT peptide array binding signal intensity
B1 | 327
B2 | 1850

target: AgNbp2; assay: as above
Outline: as §1

Binder | SPOT peptide array binding signal intensity
B1 | 1510
B2 | 4160

target: AgRvs167; assay: as above
Outline: as §1

Binder | SPOT peptide array binding signal intensity
B1 | 1
B2 | 2.83

target: AgSho1; assay: as above
Outline: as §1

Binder | SPOT peptide array binding signal intensity
B1 | 4
B2 | 17

target: AgSla1-D1-D2; assay: as above
Outline: as §1

Binder | SPOT peptide array binding signal intensity
B1 | ≤ 0
B2 | 35

target: AgSla1-D3; assay: as above
Outline: as §1

Binder | SPOT peptide array binding signal intensity
B1 | ≤ 0
B2 | 9.25

target: CaAbp1-D1; assay: as above
Outline: as §1

Binder | SPOT peptide array binding signal intensity
B1 | ≤ 0
B2 | 922

target: CaAbp1-D2; assay: as above
Outline: as §1

Binder | SPOT peptide array binding signal intensity
B1 | 5
B2 | 764

target: CaBbc1; assay: as above
Outline: as §1

Binder | SPOT peptide array binding signal intensity
B1 | 693
B2 | 1370

target: CaBem1-D1; assay: as above
Outline: as §1

Binder | SPOT peptide array binding signal intensity
B1 | 73
B2 | 2020

target: CaBzz1-D1; assay: as above
Outline: as §1

Binder | SPOT peptide array binding signal intensity
B1 | 1260
B2 | 1860

target: CaBzz1-D2; assay: as above
Outline: as §1

Binder | SPOT peptide array binding signal intensity
B1 | 420
B2 | 808

target: CaCyk3; assay: as above
Outline: as §1

Binder | SPOT peptide array binding signal intensity
B1 | 0.5
B2 | 88.5

target: CaFus1; assay: as above
Outline: as §1

Binder | SPOT peptide array binding signal intensity
B1 | ≤ 0
B2 | 54.5

target: CaHof1; assay: as above
Outline: as §1

Binder | SPOT peptide array binding signal intensity
B1 | 0.5
B2 | 0.5

target: CaHse1; assay: as above
Outline: as §1

Binder | SPOT peptide array binding signal intensity
B1 | ≤ 0
B2 | ≤ 0

target: CaLsb1; assay: as above
Outline: as §1

Binder | SPOT peptide array binding signal intensity
B1 | 0.5
B2 | ≤ 0

target: CaLsb4; assay: as above
Outline: as §1

Binder | SPOT peptide array binding signal intensity
B1 | ≤ 0
B2 | 53

target: CaMyo5; assay: as above
Outline: as §1

Binder | SPOT peptide array binding signal intensity
B1 | 7.5
B2 | 24

target: CaNbp2; assay: as above
Outline: as §1

Binder | SPOT peptide array binding signal intensity
B1 | 1340
B2 | 3600
B3 | ≤ 0

target: CaRvs167; assay: as above
Outline: as §1

Binder | SPOT peptide array binding signal intensity
B1 | ≤ 0
B2 | 26.2
B3 | 0.5

target: CaRvs167-3; assay: as above
Outline: as §1

Binder | SPOT peptide array binding signal intensity
B1 | 1
B2 | 3.25
B3 | ≤ 0

target: CaSho1; assay: as above
Outline: as §1

Binder | SPOT peptide array binding signal intensity
B1 | 14
B2 | 36
B3 | 12

target: CaSla1-D1-D2; assay: as above
Outline: as §1

Binder | SPOT peptide array binding signal intensity
B1 | 291
B2 | 684
B3 | ≤ 0

target: CaSla1-D3; assay: as above
Outline: as §1

Binder | SPOT peptide array binding signal intensity
B1 | 0.5
B2 | 14.5
B3 | ≤ 0

target: ScAbp1; assay: as above
Outline: as §1

Binder | SPOT peptide array binding signal intensity
B1 | 8
B2 | 127
B3 | ≤ 0

target: ScBbc1; assay: as above
Outline: as §1

Binder | SPOT peptide array binding signal intensity
B1 | 268
B2 | 552
B3 | ≤ 0

target: ScBem1-D1; assay: as above
Outline: as §1

Binder | SPOT peptide array binding signal intensity
B1 | ≤ 0
B2 | 1
B3 | ≤ 0

target: ScBzz1-D1; assay: as above
Outline: as §1

Binder | SPOT peptide array binding signal intensity
B1 | 4
B2 | 39
B3 | 2.5

target: ScBzz1-D2; assay: as above
Outline: as §1

Binder | SPOT peptide array binding signal intensity
B1 | 15.5
B2 | 25
B3 | ≤ 0

target: ScCyk3; assay: as above
Outline: as §1

Binder | SPOT peptide array binding signal intensity
B1 | ≤ 0
B2 | 2
B3 | ≤ 0

target: ScFus1; assay: as above
Outline: as §1

Binder | SPOT peptide array binding signal intensity
B1 | ≤ 0
B2 | ≤ 0
B3 | ≤ 0

target: ScHof1; assay: as above
Outline: as §1

Binder | SPOT peptide array binding signal intensity
B1 | ≤ 0
B2 | 8.25
B3 | 25.5

target: ScHse1; assay: as above
Outline: as §1

Binder | SPOT peptide array binding signal intensity
B1 | ≤ 0
B2 | 74
B3 | ≤ 0

target: ScLsb1; assay: as above
Outline: as §1

Binder | SPOT peptide array binding signal intensity
B1 | ≤ 0
B2 | 175
B3 | ≤ 0

target: ScLsb2; assay: as above
Outline: as §1

Binder | SPOT peptide array binding signal intensity
B1 | ≤ 0
B2 | 161
B3 | ≤ 0

target: ScLsb3; assay: as above
Outline: as §1

Binder | SPOT peptide array binding signal intensity
B1 | 58
B2 | 508
B3 | ≤ 0

target: ScLsb4; assay: as above
Outline: as §1

Binder | SPOT peptide array binding signal intensity
B1 | ≤ 0
B2 | 13.5
B3 | ≤ 0

target: ScMyo3; assay: as above
Outline: as §1

Binder | SPOT peptide array binding signal intensity
B1 | 699
B2 | 3530
B3 | 2140

target: ScMyo5; assay: as above
Outline: as §1

Binder | SPOT peptide array binding signal intensity
B1 | 613
B2 | 3480
B3 | 1690

target: ScNbp2; assay: as above
Outline: as §1

Binder | SPOT peptide array binding signal intensity
B1 | 2700
B2 | 5410
B3 | ≤ 0

target: ScPex13; assay: as above
Outline: as §1

Binder | SPOT peptide array binding signal intensity
B1 | 131
B2 | 1460
B3 | 140

target: ScRvs167; assay: as above
Outline: as §1

Binder | SPOT peptide array binding signal intensity
B1 | ≤ 0
B2 | 274
B3 | 1

target: ScSho1; assay: as above
Outline: as §1

Binder | SPOT peptide array binding signal intensity
B1 | 6
B2 | 66.5
B3 | ≤ 0

target: ScSla1-D1-D2; assay: as above
Outline: as §1

Binder | SPOT peptide array binding signal intensity
B1 | 1730
B2 | 652
B3 | ≤ 0

target: ScSla1-D3; assay: as above
Outline: as §1

Binder | SPOT peptide array binding signal intensity
B1 | 25.5
B2 | 156
B3 | ≤ 0

target: SpAbp1-D1; assay: as above
Outline: as §1

Binder | SPOT peptide array binding signal intensity
B1 | 2.5
B2 | 187
B3 | ≤ 0

target: SpBbc1; assay: as above
Outline: as §1

Binder | SPOT peptide array binding signal intensity
B1 | 10
B2 | 46.5
B3 | ≤ 0

target: SpBzz1-D1; assay: as above
Outline: as §1

Binder | SPOT peptide array binding signal intensity
B1 | 260
B2 | 735
B3 | 1360

target: SpBzz1-D2; assay: as above
Outline: as §1

Binder | SPOT peptide array binding signal intensity
B1 | 14.5
B2 | 9.5
B3 | 6.5

target: SpCyk3; assay: as above
Outline: as §1

Binder | SPOT peptide array binding signal intensity
B1 | 0.5
B2 | 5
B3 | ≤ 0

target: SpHof1; assay: as above
Outline: as §1

Binder | SPOT peptide array binding signal intensity
B1 | ≤ 0
B2 | 77.5
B3 | ≤ 0

target: SpHof1-2; assay: as above
Outline: as §1

Binder | SPOT peptide array binding signal intensity
B1 | 7.5
B2 | 33
B3 | 6.75

target: SpHof1-3; assay: as above
Outline: as §1

Binder | SPOT peptide array binding signal intensity
B1 | ≤ 0
B2 | 94.8
B3 | ≤ 0

target: SpHse1; assay: as above
Outline: as §1

Binder | SPOT peptide array binding signal intensity
B1 | ≤ 0
B2 | 180
B3 | 12.5

target: SpLsb1; assay: as above
Outline: as §1

Binder | SPOT peptide array binding signal intensity
B1 | ≤ 0
B2 | 98.8
B3 | ≤ 0

target: SpLsb4; assay: as above
Outline: as §1

Binder | SPOT peptide array binding signal intensity
B1 | 27.5
B2 | 600
B3 | ≤ 0

target: SpMyo1; assay: as above
Outline: as §1

Binder | SPOT peptide array binding signal intensity
B1 | 2550
B2 | 2900
B3 | 1100

target: SpNbp2; assay: as above
Outline: as §1

Binder | SPOT peptide array binding signal intensity
B1 | 22.5
B2 | 850
B3 | ≤ 0

target: SpPex13; assay: as above
Outline: as §1

Binder | SPOT peptide array binding signal intensity
B1 | 1
B2 | 22
B3 | ≤ 0

target: SpRvs167; assay: as above
Outline: as §1

Binder | SPOT peptide array binding signal intensity
B1 | 2.33
B2 | 90
B3 | 2

target: SpSla1-D1-D2; assay: as above
Outline: as §1

Binder | SPOT peptide array binding signal intensity
B1 | ≤ 0
B2 | ≤ 0
B3 | ≤ 0

target: SpSla1-D3; assay: as above
Outline: as §1

Binder | SPOT peptide array binding signal intensity
B1 | ≤ 0
B2 | 3.5
B3 | ≤ 0
